Assay results from PubChem BioAssay (NCI).
Compounds without any hit were thinned out: in the full panel of roughly 83,000, 20% have a hit.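 Assay: single dose, 48 h. Readout: percent growth (0 = no net growth; negative = cell death). Active: <10.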 Unmarked numbers belong to inactive results. Active and inactive are the calls of the source.

System: HT29 colon
Assay: NCI-60 one-dose screen, 48 h (100 = growth as untreated, 0 = no growth, -100 = all killed)
Details: 10 µM unless noted

Row | Structure (SMILES) | growth
1 | O=C(CSc1nccc(=O)[nH]1)Nc1ccc(-c2nc3ccccc3[nH]2)cc1 | 109%
2 | N[C@@H](Cc1cn(-c2ccnc3ccccc23)nn1)C(=O)O | 102%
3 | CCOC(=O)c1c(Nc2ccccc2)nn2c(N)c(C#N)c(-c3ccc(F)cc3)nc12 | 97%
4 | O=C(N/N=C/c1ccc([N+](=O)[O-])o1)c1[nH]c2ccc(Br)cc2c1-c1ccccc1 | 9.21% (active)
5 | CN(C)CCCNc1c2ccc(Cl)cc2nc2c1oc1ccc(Cl)cc12 | -45.6% (active)
6 | Cc1c(NC(=O)CSc2nc3sc4c(c3c(=O)n2-c2ccc(Cl)cc2)CCCC4)c(=O)n(-c2ccccc2)n1C | 101%
7 | CC(C)(C)Nc1nc2c(OCCc3ccccc3)cccn2c1-c1ccc(Cl)cc1 | 24.2%
8 | CN(C)CCCNc1c2ccc(Cl)cc2nc2c1oc1ccccc12 | -22.2% (active)
9 | COc1ccccc1C(=O)CSc1nc(Nc2ccc(S(N)(=O)=O)cc2)c2ccccc2n1 | 102%
10 | COc1ccccc1/C=C/C=N/NC1=NC2C(S1)N(C)C(=O)N2C (stereo not drawn) | 6.54% (active)
11 | COc1cccc(N2CCN(c3ncnc4c3[nH]c3ccc(F)cc34)C[C@@H]2C)c1 | 5.69% (active)
12 | O=C(CSc1nnc(-c2ccc3nc(-c4ccc(Cl)cc4)[nH]c3c2)o1)Nc1ccc(C(=O)/C=C/c2ccc(Cl)cc2)cc1 | 100%
13 | Cc1nc2cnc(N)c(C#Cc3cncc(C(=O)Nc4ccc(Cl)c(C(F)(F)F)c4)c3)c2nc1C | 31.5%
14 | Cc1ccc(C(=O)Nc2cccc(C(F)(F)F)c2)cc1Nc1nc(-c2cnccn2)nc2c1cnn2C | 32.9%
15 | CC(=O)Oc1ccccc1C(=O)Nc1cc(C(C)C)ccc1C | 91.5%
16 | COc1ccc(/C=N/NC(=O)c2[nH]c3ccc(Br)cc3c2-c2ccccc2)s1 | 0.251% (active)
17 | O=C(CN1C(=O)/C(=C/c2ccccc2)SC1=S)N1CCOCC1 | 112%
18 | COc1ccc(-c2nc3ccc(-c4nnc(SCC(=O)Nc5ccc(C(=O)/C=C/c6ccc(Cl)cc6)cc5)o4)cc3[nH]2)cc1OC | 108%
19 | CN1C(=S)N(C)C2C1NN=C1SC(c3ccccc3)=CC(=O)N12 (stereo not drawn) | 103%

Row | Structure (SMILES) | growth
20 | CN(C)c1ccc(/C=C2\Cc3c(F)ccc(Br)c3C2=O)cc1 | 104%
21 | CN(C)S(=O)(=O)c1oc(-c2ccccc2)nc1C#N | 35.1%
22 | CC(C)(C)OC(=O)N1C(=O)c2c(c3c4ccccc4[nH]c3c3ccc4ccccc4c23)C1=O | 51.6%
23 | Cc1[nH]nc2ncc(C#Cc3cncc(C(=O)Nc4ccc(CN5CCN(C)CC5)c(C(F)(F)F)c4)c3)cc12 | 9.72% (active)
24 | C#Cc1nc(C2=C(C)C(=N\O)/C(=N/O)C2)cs1 | 111%
25 | O=c1[nH]c2ccccc2cc1CSc1ccccc1Nc1nccc(-c2ccc(C(F)(F)F)cc2)n1 | 56.1%
26 | COC1CCN(Cc2ccc3c(NNC(=O)c4cnccn4)nc4cc(F)ccc4n23)C1 (stereo not drawn) | 19.3%
27 | O=C(CN1CCOCC1)NNc1ncnc2ccccc12 | 92%
28 | Cn1c(SCC(=O)Nc2ccc(-c3nc4ccc([N+](=O)[O-])cc4[nH]3)cc2)nc2ccccc2c1=O | 89.7%
29 | O=C(CSc1nc2sc3c(c2c(=O)n1-c1ccc(Cl)cc1)CCCC3)N/N=C/c1ccc(F)cc1 | 60.6%
30 | O=c1/c(=C\c2ccc(-c3ccccc3)o2)sc2nc(-c3ccccc3)nn12 | 102%
31 | COC(=O)C1CCCN(S(=O)(=O)/N=C2\NC(=O)NC2=C(Cl)Cl)C1 (stereo not drawn) | 116%
32 | Clc1ccc2c(NCCCN3CCOCC3)c3oc4ccc(Cl)cc4c3nc2c1 | 33.5%
33 | N#Cc1nc(-c2ccccc2)oc1N1CC[C@@H](CO)C1 | 107%
34 | O=C(c1ccc(O)cc1)C1[C@H](c2ccc(Cl)cc2)[C@@H](c2ccccc2)NC12C(=O)Nc1ccc(Cl)cc12 (stereo partly drawn) | 4.23% (active)
35 | COc1cccc(OC)c1-c1nnn(C)c1C(=S)N1CCN(c2ccc([N+](=O)[O-])cc2Cl)CC1 | 104%
36 | CCCC(=O)NC(c1cccc(N(C)C)c1)c1cc(C)c2cccnc2c1O (stereo not drawn) | 91.6%
37 | CC(=O)Oc1ccccc1C(=O)Nc1ccc(C(=O)/C=C/c2ccncc2)cc1 | 5.38% (active)
38 | C#Cc1nc(C2=C(C)C(OC(=O)CCC(=O)O)CC2)cs1 (stereo not drawn) | 125%
